Source: PubChem BioAssay
Most compounds without a hit are left out; they make up all but 1.1% or so of the library.
AmpC no deterg: inhibitors of E. coli AmpC beta-lactamase without detergent; AmpC nitrocefin hydrolysis, absorbance 480 nm, 0.0001% Triton; Potency, µM (doses to about 57.1 µM), actives largely listed as inhibitors; actives 0.52% (n = 330,000); note: nearly all actives have a fitted effect of over 20% in size
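20 mM phosphate pH 7.0 + 0.01% (detergent screen) or 0.0001% Triton X-100; 5.3 nM AmpC reagent; cpd preinc 15 min RT; nitrocefin (800 uM stock) to start; A480 q20 s × 4 min; Activity was normalised to no-enzyme and no-compound control wells.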
AmpC inh detg: blocks E. coli AmpC beta-lactamase in detergent assay; P00811; AmpC hydrolysis of nitrocefin, absorbance 480 nm, 0.01% Triton; Potency, µM (highest dose often 114 µM), actives largely listed as inhibitors; actives 0.041% (n = 370,000); AID 485294; note: nearly all actives have a fitted effect of over 25% in size
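AmpC (5.3 nM in the dispensed reagent) in 20 mM phosphate pH 7.0 with 0.01% (detergent screen) or 0.0001% Triton X-100 was preincubated with compounds for 15 min at room temperature. Nitrocefin was then added from an 800 uM solution, and hydrolysis was followed at 480 nm.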
AMA1 RON2 block: AMA1-RON2 (P. falciparum) interaction inhibition. AlphaScreen AMA1-biotinylated RON2 peptide binding. Potency, µM (highest dose often 58.2 µM), hits mostly inhibitors. actives 0.2% (n = 360,000). AID 720542; note: nearly all actives have a fitted effect of over 45% in size
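AMA1 (3D7) with his tag at 25 nM final met compounds first, then biotinylated RON2 peptide at 25 nM; detection used donor plus acceptor beads, 10 µg/mL apiece, read by AlphaScreen after 30 min at room temperature.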
FBPA Giardia inh: Giardia lamblia aldolase inhibition; A8B2U2; purified Giardia FBPA; Potency, µM (top dose mostly 59.6 µM), usual class: inhibitors; actives 0.71% (n = 290,000); note: nearly all actives have a fitted effect of over 55% in size
Target sequence (A8B2U2 whole entry, looked up): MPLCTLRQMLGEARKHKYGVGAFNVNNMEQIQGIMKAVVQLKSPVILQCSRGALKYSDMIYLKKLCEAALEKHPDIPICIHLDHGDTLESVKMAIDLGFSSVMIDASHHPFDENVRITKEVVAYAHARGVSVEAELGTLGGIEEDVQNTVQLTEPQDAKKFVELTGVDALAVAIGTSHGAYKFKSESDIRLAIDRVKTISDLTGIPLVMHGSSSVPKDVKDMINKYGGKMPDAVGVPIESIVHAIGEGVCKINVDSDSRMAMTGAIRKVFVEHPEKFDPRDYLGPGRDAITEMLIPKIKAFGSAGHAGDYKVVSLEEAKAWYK
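Giardia FBPA (40 nM reagent) was preincubated 10 min at RT with compound (up to 57.5 uM final), then substrate plus GAPDH/TPI/NAD/arsenate coupling system with diaphorase/resazurin was added; resorufin fluorescence (525/598 nm) was read after 20 min.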
Of the large screens only hits and unclear results are named; the others gave an inactive call. Calls come from the whole dose curve; as a rule, active = well fitted curve in the direction sought with a large enough effect; inconclusive = small, poorly fitted or top-dose-only effect, or another doubt; inactive = no such curve, though single readings can be large; an effect the other way counts as inactive or inconclusive.

COc1ccc(-c2cc(C(=O)Nc3cc(OC)cc(C(=O)Nc4cccc(C(F)(F)F)c4)c3)[nH]n2)cc1	AmpC no deterg 28µM
CCSc1nc(-c2ccccc2)c(C#N)c(=O)[nH]1	AmpC no deterg 2.2µM
O=C(Nc1cccc(-c2csc(Nc3cccc(C(F)(F)F)c3)n2)c1)c1ccccc1	AmpC no deterg 2µM
CN(C)c1ccc(C(CNS(=O)(=O)c2ccc(F)c(F)c2)c2c[nH]c3ccccc23)cc1 (centres undefined)	AMA1 RON2 block 14µM
COc1ccc(N2CCN(CC(O)COc3ccc(C)cc3C)CC2)cc1 (centres undefined)	AMA1 RON2 block 25µM
COc1ccc(C(=O)CN2CCN(c3ccc(F)cc3)CC2)cc1OC	none
CC[C@@H]1Cn2c(c3nc(-c4ccccc4)nc-3n(C)c2=O)N1	none (no result: AmpC no deterg, AmpC inh detg, AMA1 RON2 block)
O=C(Nc1ccc(-c2csc(Nc3cccc(C(F)(F)F)c3)n2)cc1)c1ccccc1	none
CCN1C(C)=C(C(=O)OC)C(c2ccccc2)N2C(=O)[C@](O)(C(=O)OC)C(c3ccccc3)C(C(C)=O)=C12 (some centres undefined)	none (no result: AmpC no deterg, AmpC inh detg, AMA1 RON2 block)
Cc1cc(C)nc(SSc2nc(C)cc(C)n2)n1	AmpC no deterg inconclusive, AmpC inh detg 79µM
CNNC	FBPA Giardia inh 11µM (no result: AmpC no deterg, AmpC inh detg, AMA1 RON2 block)
N#C/C(=C\c1cn(Cc2ccccc2)c2ccccc12)C(=O)NCc1ccco1	none
OC(COc1ccc2ccccc2c1)CN1CCN(c2ccc(F)cc2)CC1 (centres undefined)	AmpC no deterg 40µM, AmpC inh detg inconclusive
Cc1ccc(CNC(=O)C(=O)NCC(c2cccnc2)N2CCN(c3ccccc3F)CC2)cc1 (centres undefined)	none (no result: AmpC no deterg, AMA1 RON2 block, FBPA Giardia inh)
CCOC(=O)C1CCN(C2=C(NS(=O)(=O)c3ccc(Br)cc3)C(=O)c3ccccc3C2=O)CC1	AMA1 RON2 block 13µM, FBPA Giardia inh inconclusive
O=C(CSc1nc2ccccc2n1CC(=O)Nc1ccc(F)cc1F)Nc1ccc(F)cc1	none (no result: AmpC no deterg, AMA1 RON2 block, FBPA Giardia inh)
CCN(CC)S(=O)(=O)c1ccc(N2CCCCC2)c(NC(=O)/C(C#N)=C/c2ccc(OC)cc2)c1	AmpC no deterg 4µM
COc1ccc2ccccc2c1/C=N/N1C(=O)CSC1=S	AmpC no deterg 16µM
Cc1ccc(/C=C2/CNC/C(=C\c3ccc(C)cc3)C2=O)cc1	none (no result: AmpC no deterg, AmpC inh detg, AMA1 RON2 block)
CSc1nc(-c2ccccc2)c(C#N)c(=O)[nH]1	none
Cc1cccc(N(C)c2nc3ccc(C(=O)c4ccccc4)cc3n3c(C)nnc23)c1	none (no result: AmpC no deterg, AMA1 RON2 block, FBPA Giardia inh)
CN=c1scc(-c2ccccc2F)n1/N=C/c1ccc[nH]1	none
O=C1C(NS(=O)(=O)c2ccc(Cl)cc2)=C(N2CCCCC2)C(=O)c2ccccc21	AMA1 RON2 block 11µM, FBPA Giardia inh inconclusive
Cc1cc(C(=O)N2CCCC(C)(C(=O)NS(=O)(=O)C3CC3)C2)nn1C(C)(C)C (centres undefined)	none (no result: AmpC no deterg, AmpC inh detg, FBPA Giardia inh)
Cc1nc2ncccn2c1-c1csc(Nc2ccc(N(C)C)cc2)n1	AMA1 RON2 block 14µM
O=c1[nH]nc(CNc2ccc(O)cc2)c2ccccc12	FBPA Giardia inh 18µM
Cn1cccc1C(=O)N1CCC2(CCN(Cc3ccc(C#N)cc3)CC2)CC1	none (no result: AmpC no deterg, AmpC inh detg, AMA1 RON2 block)
CSc1nnc2[nH]c(=O)cc(C)n12	none (no result: AmpC no deterg, AMA1 RON2 block, FBPA Giardia inh)
COc1cc(C2c3sc(=O)[nH]c3SC3C(=O)N(c4ccc(Br)cc4)C(=O)C32)ccc1O (centres undefined)	AmpC no deterg 10µM
CN=c1scc(-c2ccccc2F)n1/N=C/c1ccc(O)c(O)c1O	FBPA Giardia inh 7.9µM
COCCNC(=O)CSc1nc2cc3c(cc2c(=O)n1CCCCCC(=O)NCCc1ccc(OC)c(OC)c1)OCO3	none (no result: AmpC no deterg, AMA1 RON2 block, FBPA Giardia inh)
Cc1cccc(NC(=O)/C(C#N)=C/c2cn(CC(=O)NCc3ccco3)c3ccccc23)c1C	AmpC no deterg 14µM
Cc1nc2ncccn2c1-c1csc(Nc2ccccc2)n1	none
Cc1nc(NC(=O)c2ccccc2)sc1-c1csc(Nc2cccc(F)c2)n1	AmpC no deterg 16µM (no result: AMA1 RON2 block)
COc1ccccc1N1CCN(Cc2ccc(F)cc2)CC1	none
CCCn1cc(S(=O)(=O)c2ccc(OC)cc2)c(=O)c2cc(F)c(N3CCCCCC3)cc21	none (no result: AmpC no deterg, AMA1 RON2 block, FBPA Giardia inh)
O=C(C[C@@H]1CC[C@@H]2[C@H](COC[C@H](O)CN2CCC(F)(F)F)O1)NCc1ccc2c(c1)OCO2	none (no result: AmpC no deterg, AmpC inh detg, FBPA Giardia inh)
CN(C)c1ccc(C(CNC(=O)c2ccccc2F)c2c[nH]c3ccccc23)cc1 (centres undefined)	none
C[C@@H]1CN([C@H](C)CO)C(=O)CCCn2nncc2CO[C@H]1CN(C)S(=O)(=O)c1ccc(Oc2ccccc2)cc1	none (no result: AmpC no deterg, AmpC inh detg, FBPA Giardia inh)
